The source of these data is PubChem BioAssay (NCI).

Common to all, as to experiment: NCI-60 one-dose screen, 48 h (100 = growth as untreated, 0 = no growth, -100 = all killed)
What all share (conditions): 10 µM unless noted

Test [1] relates to NCI-H23 lung.
For test [2], the system named is NCI-H226 lung.
Test [3] has as its system NCI-H322M lung.
Test [4] relates to HOP-62 NSCLC.
The subject of test [5] is NCI-H460 lung.
The test system of test [6] is NCI-H522 lung.
Test [7] concerns A549/ATCC NSCLC.
In test [8] the test system is 786-0 renal.
The subject of test [9] is COLO 205 colon.
In test [10] the test system is DU-145 prostate.
In test [11] the test system is K-562 leukemia.
For test [12], the system named is MALME-3M melanoma.
Test [13] deals with MDA-MB-231 breast.
In test [14] the test system is SF-268 CNS.
Test [15] has as its system SF-295 CNS.
Test [16] concerns SF-539 CNS.
The subject of test [17] is UACC-257 melanoma.
Test [18] deals with M14 melanoma.
For test [19], the system named is RXF 393 renal.
In test [20] the test system is HOP-92 NSCLC.

The panel holds about 83,000 compounds, 20% with a hit somewhere; the sample as a whole holds those more often.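 Negative percent growth values reflect cell death: -40 means 40% of the cells present at the start died, and -100 means all died.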 Unmarked numbers belong to inactive results. Active and inactive are the calls of the source. The calls were made as follows: active = growth percent below 10; inactive = the rest.

For `Cc1ccc(Nc2ccc(O)c3c2C(=O)c2c(O)ccc(Nc4ccc(C)cc4)c2C3=O)cc1`, the growth in test [1] is 101%; in [2] it was 95.6%; in test [3], 128%; in test [4], 101%; in test [5], 105%; in [6], 94.8%. In addition, the growth in [7] was 99.1%; in test [8] it was 102%; in test [9], 108%; in test [10], 124%; in [11], 115%; in [12], 102%. Moreover, the growth in test [13] was 110%; in test [14], 114%; in test [15], 104%; in test [16], 96.3%; in test [17], 95%; in test [18], 102%.
Consider `Cc1ccc(/C=C2\CNC/C(=C\c3ccc(C)cc3)C2=O)cc1`, for which the growth in [1] is 2.76% (active); in [2], -63.2% (active); in [3] it was 22.9%; in [4], 4.5% (active); in test [5], -47.1% (active); in [6], -54% (active). For the same molecule, the growth is -53.7% (active) in test [7]; -71.5% (active) in [8]; -70.5% (active) in test [9]; -87.5% (active) in test [10]; -28.5% (active) in [11]; 29.4% in [12]. Moreover, the growth in [13] is -15.9% (active); in test [19] it was -57.4% (active); in [14], -8.61% (active); in test [15], -5.11% (active); in test [16] it was -64.5% (active); in [17], -21.1% (active).
As for `O=C(c1ccccc1)c1ccc(O)c2ncccc12`, the growth in test [1] is 19.9%; in [2], 29.3%; in [3], 44.6%; in [4], 38.6%; in test [5] it was 13.7%; in test [20], 49.6%. Further, the growth in test [7] was 30.2%; in test [8], 31.6%; in test [9], 104%; in test [11] it was 15%; in test [12], 56.1%; in [13] it was 38.2%. In addition, the growth is 41.8% in test [19]; 34.3% in [14]; 74.6% in test [15]; 21.6% in [16]; 17.3% in test [17]; 35.5% in test [18].
`CC(C)c1ccc(Nc2n[nH]c(=S)s2)cc1`: the growth in [1] was 87.1%; in test [2] it was 105%; in test [3] it was 102%; in [4] it was 99.4%; in [5] it was 114%; in test [20], 82.6%. The growth was 101% in test [7]; 96.8% in test [8]; 116% in [9]; 104% in test [10]; 95.5% in test [11]; 102% in test [12]. The growth is 89.1% in [13]; 109% in test [19]; 107% in [14]; 90.4% in [15]; 104% in [16]; 93.5% in test [18].
Consider `Cc1cc(C)c(C#N)c(Sc2nc(C)c([N+](=O)[O-])c(C)c2C#N)n1`, for which the growth in test [1] is 60.2%; in [2], 111%; in test [3], 83.6%; in [4], 72.8%; in test [5] it was 89.9%; in test [20], -1.8% (active). Further, the growth was 77% in test [7]; 103% in test [8]; 37.8% in test [9]; 41.7% in test [10]; 14.5% in [11]; 36.1% in test [12]. Moreover, the growth in test [13] was 91.4%; in test [19] it was 55.2%; in test [14], 81.6%; in [15], 84.1%; in test [16] it was 49.5%; in test [18], 54.2%.
For `CC1=CC(=O)C=CC1(C)C(Cl)(Cl)Cl` (stereo not drawn), the growth in test [1] was 100%; in [2] it was 95.2%; in test [3] it was 102%; in test [4], 84.7%; in test [5], 104%; in [6] it was 82.2%. The growth in [7] was 68.4%; in [8], 101%; in test [9] it was 89.7%; in test [10], 124%; in test [11], 107%; in [12] it was 91.2%. Further, the growth in test [13] is 92.2%; in test [19] it was 115%; in test [14], 107%; in test [15] it was 102%; in test [17], 69.8%; in [18] it was 97.8%.
With `CC1CC(C)(C)OB(OC(C)CC(C)(C)OB2OC(C)CC(C)(C)O2)O1` (stereo not drawn), the growth in [1] is 93%; in [2], 107%; in [3] it was 102%; in test [4], 91.6%; in test [5], 111%; in test [6], 81.6%. For the same molecule, the growth was 93.8% in [7]; 98.4% in [8]; 93.8% in [9]; 102% in test [10]; 96.1% in [11]; 111% in test [12]. Further, the growth in test [19] is 116%; in [14], 102%; in [15], 105%; in [16] it was 104%; in test [17] it was 94.8%; in [18], -55.3% (active).
On to `CC(C)(C)c1ccc(O)c(-c2ccccc2)c1`, for which the growth in test [1] was 105%; in test [2], 122%; in [3] it was 104%; in test [4], 112%; in test [5], 112%; in test [6], 83.5%. The growth in test [7] was 109%; in test [8], 109%; in test [9] it was 105%; in test [10] it was 115%; in [11], 105%; in test [12], 130%. Also, the growth in [13] was 120%; in test [19], 112%; in test [14], 105%; in test [15], 126%; in test [16], 108%; in [17], 90.1%. Moreover, in test [18], the growth was 121%.
Consider `O=S(=O)(O)c1cnccn1`, for which the growth in test [1] was 97.6%; in [2] it was 104%; in test [3], 101%; in [4], 71.6%; in test [5], 123%; in test [6], 96%. Moreover, the growth was 73.9% in test [7]; 97.8% in test [8]; 107% in [9]; 110% in test [10]; 106% in test [11]; 108% in [12]. Moreover, the growth in test [13] was 108%; in test [19], 114%; in test [14], 102%; in [15], 101%; in test [16], 97.2%; in test [18], 100%.
